Test results taken from PubChem BioAssay AID743261 (The Scripps Research Institute Molecular Screening Center, 2014).
In all, about 3,300 compounds went through this assay and about 35 (1%) were called active. The list is a sample of the results. A number with no mark means an inactive call. No stated cut-off is given here; in the data, active means inhibition above about 11%; inactive means the rest.

biological target: 1-phosphatidylinositol 4,5-bisphosphate phosphodiesterase beta-3 (Homo sapiens) (UniProt Q01970); assay: PLC-beta3 inhibitor confirmation, biochemical, fluorescence, purified enzyme (AID 743261); conditions: purified PLC-beta3, fluorogenic substrate fluorescence; at 12.3 µM; hits give high values
Sequence (Q01970 whole entry, looked up): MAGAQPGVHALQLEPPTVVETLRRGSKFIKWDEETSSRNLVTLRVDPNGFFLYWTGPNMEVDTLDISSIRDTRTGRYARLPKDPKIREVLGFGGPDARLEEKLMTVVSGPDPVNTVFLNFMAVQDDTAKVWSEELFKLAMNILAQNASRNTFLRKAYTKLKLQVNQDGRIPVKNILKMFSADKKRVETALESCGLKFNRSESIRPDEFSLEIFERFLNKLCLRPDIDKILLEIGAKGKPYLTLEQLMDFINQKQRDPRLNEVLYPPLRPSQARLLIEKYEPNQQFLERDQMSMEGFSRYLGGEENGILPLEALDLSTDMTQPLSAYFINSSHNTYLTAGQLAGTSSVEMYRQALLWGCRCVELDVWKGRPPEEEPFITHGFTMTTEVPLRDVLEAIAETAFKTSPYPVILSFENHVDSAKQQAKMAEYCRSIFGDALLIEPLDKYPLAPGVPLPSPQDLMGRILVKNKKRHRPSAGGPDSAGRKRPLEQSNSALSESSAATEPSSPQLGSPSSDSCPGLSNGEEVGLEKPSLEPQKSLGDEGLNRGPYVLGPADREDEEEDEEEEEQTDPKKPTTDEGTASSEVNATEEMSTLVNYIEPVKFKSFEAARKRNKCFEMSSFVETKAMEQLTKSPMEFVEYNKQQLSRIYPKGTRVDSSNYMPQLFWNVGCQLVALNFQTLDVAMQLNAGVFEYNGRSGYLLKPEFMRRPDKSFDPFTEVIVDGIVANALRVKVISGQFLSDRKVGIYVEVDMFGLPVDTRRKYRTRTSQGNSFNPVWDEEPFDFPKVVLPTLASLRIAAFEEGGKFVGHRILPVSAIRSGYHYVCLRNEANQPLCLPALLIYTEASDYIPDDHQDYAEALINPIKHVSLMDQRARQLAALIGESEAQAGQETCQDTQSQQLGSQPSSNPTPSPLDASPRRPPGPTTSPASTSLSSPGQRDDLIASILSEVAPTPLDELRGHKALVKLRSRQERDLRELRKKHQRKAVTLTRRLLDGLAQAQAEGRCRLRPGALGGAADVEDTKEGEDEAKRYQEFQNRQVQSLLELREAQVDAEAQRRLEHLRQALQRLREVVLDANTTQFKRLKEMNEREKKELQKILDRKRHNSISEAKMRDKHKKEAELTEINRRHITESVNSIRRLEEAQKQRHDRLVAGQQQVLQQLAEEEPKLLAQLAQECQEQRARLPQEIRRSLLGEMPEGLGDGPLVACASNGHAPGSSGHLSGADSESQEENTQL

Question: Which inhibition does the source give for COC(=O)C[C@@H]1CC[C@@H]2[C@H](COc3ccc(NC(=O)c4cccc(F)c4)cc3C(=O)N2C)O1 here?
Answer: 2.78%

Question: With O=C(Nc1ccc(Br)cc1)C1CCC(=O)N1Cc1ccccc1Cl (stereo not given) as the compound, how does the inhibition read?
Answer: -0.11%

Question: How did the inhibition turn out when C=CCN(c1ccc(Cl)cc1)S(=O)(=O)c1cccc(C(=O)OCC(=O)N(C)C)c1 was run?
Answer: -16%

Question: CC(C)Cn1cnc2c1c(=O)n(CC(O)c1ccccc1)c(=O)n2CC(C)C (stereo not given) was tested. Which inhibition did it give?
Answer: -3.57%

Question: With COc1ccc(C(N)c2csc(NC(=O)Nc3cccc(C(F)(F)F)c3)n2)cc1 (stereo not given) as the compound, how does the inhibition read?
Answer: 3.1%

Question: Cc1ccc(S(=O)(=O)Cn2nnnc2CN2CCN(Cc3ccc4c(c3)OCO4)CC2)cc1 was tested. Which inhibition did it give?
Answer: 2.26%

Question: CCOc1ccc(OCC)c(NC(=O)CSc2nnc(Cn3cnc4ccccc43)n2C)c1 was tested. Which inhibition did it give?
Answer: 2.61%

Question: How did the inhibition turn out when CC1(C)CC(=O)C=C(NC2CC(C)(C)NC(C)(C)C2)C1 was run?
Answer: 0.58%

Question: With CCCCNc1ccc(C(=O)Nc2cccc(C)n2)cc1[N+](=O)[O-] as the compound, how does the inhibition read?
Answer: -2.68%

Question: Cc1ccc(C)c(N2CCN(S(=O)(=O)c3c(C)[nH]c(C)c3C(=O)N3CCCC3)CC2)c1 was tested. Which inhibition did it give?
Answer: -5.1%

Question: How did the inhibition turn out when O=C(NC12CC3CC(CC(C3)C1)C2)N1CCCC(CO)C1 (stereo not given) was run?
Answer: -3.42%

Question: For Cc1cccc(NC(=O)c2ccc3c(=O)n(CC4CCCO4)c(=S)[nH]c3c2)c1 (stereo not given), which inhibition is on record?
Answer: 1.92%

Question: Which inhibition does the source give for CCOc1ccc(CCNC(=O)COC(=O)CCS(=O)(=O)c2ccc(C)cc2)cc1OCC here?
Answer: -2.58%

Question: With CC(=O)c1c(C)[nH]c(C(=O)OCC(=O)Nc2cc(S(=O)(=O)N3CCCCC3)ccc2C)c1C as the compound, how does the inhibition read?
Answer: 2.76%

Question: How did the inhibition turn out when CCOc1ccccc1NC(=O)CCN1CCN(S(=O)(=O)c2ccc(OC)cc2)CC1 was run?
Answer: -0.62%

Question: How did the inhibition turn out when Cc1nc(Nc2ccccc2C)c2cnn(C)c2n1 was run?
Answer: -0.91%

Question: For CCC[C@H]1CCCC/C=C\CCCC(=O)OCCN1C(=O)OC(C)(C)C, which inhibition is on record?
Answer: 7.62%

Question: How did the inhibition turn out when CCC1S/C(=N/N=C/c2ccco2)NC1=O (stereo not given) was run?
Answer: 3.39%

Question: How did the inhibition turn out when Cc1ccc(/C=N/NC(=O)CSc2nc3ccccc3o2)cc1 was run?
Answer: -1.23%

Question: Cc1cccc([C@@H]2[C@@H]3C(=O)N(Cc4ccccc4)C(=O)[C@@H]3[C@]3(Cc4ccc(Cl)cc4)C(=O)N(c4cccc(Cl)c4)C(=O)N23)c1 was tested. Which inhibition did it give?
Answer: 5.38%

Question: With N#C[C@]1(S(=O)(=O)c2ccccc2)C[C@@H]2ON=C(c3cccc(Br)c3)[C@@H]2C1 as the compound, how does the inhibition read?
Answer: 0.44%

Question: How did the inhibition turn out when O=c1c2ccccc2c(-c2ccccc2)nn1Cc1ccccc1 was run?
Answer: -6.9%

Question: Which inhibition does the source give for CCOc1ccc(NC(=O)[C@H](C)NC(=O)C2CC(=O)N(c3ccc(OC)cc3)C2)cc1 (stereo not given in full) here?
Answer: -3.05%

Question: Which inhibition does the source give for COC(=O)NC1(C(F)(F)F)NC(=O)N(C2CCCCC2)C1=O (stereo not given) here?
Answer: 2.36%

Question: CC(C)Oc1ccc(CC(=O)NNC(=S)Nc2ccc(Br)cc2)cc1 was tested. Which inhibition did it give?
Answer: -6.23%

Question: With CCOc1cccc(-c2nnc3sc(COc4ccc(OC)cc4)nn23)c1 as the compound, how does the inhibition read?
Answer: -3.2%

Question: How did the inhibition turn out when CCOC(=O)C1CCN(C(=O)c2ccccc2N(C)S(=O)(=O)c2ccccc2)CC1 was run?
Answer: 1.21%

Question: Cc1cc(NC(=O)c2ccc(F)cc2)ccc1NC(=O)c1ccco1 was tested. Which inhibition did it give?
Answer: 8.74%

Question: How did the inhibition turn out when Nn1cnnc1N/N=C/c1cc([N+](=O)[O-])c(Cl)cc1Cl was run?
Answer: -0.09%

Question: How did the inhibition turn out when CCCCc1nc2ccccc2c(NC(=O)CN2CCN(C)CC2)c1CCC was run?
Answer: -2.31%

Question: COc1ccccc1C(=O)Nc1cccc(C(=O)N2CCOCC2)c1 was tested. Which inhibition did it give?
Answer: -1.43%

Question: Which inhibition does the source give for O=C(O)c1ccc(Cn2c(=S)[nH]c3cc(Cl)ccc3c2=O)cc1 here?
Answer: -7.23%

Question: How did the inhibition turn out when CC(=O)C1=C(O)C(=O)N(c2cccnc2)C1c1ccc([N+](=O)[O-])cc1 (stereo not given) was run?
Answer: -1.47%

Question: Which inhibition does the source give for O=S(=O)(c1ccc(F)cc1)N1CCN(C(=S)NC2CCCC2)CC1 here?
Answer: -3.43%

Question: With CC1Oc2ccccc2N(Cc2cccnc2)C1=O (stereo not given) as the compound, how does the inhibition read?
Answer: -1.95%

Question: How did the inhibition turn out when CCOc1ccccc1C1CC(c2cccc(NS(C)(=O)=O)c2)=NN1C(=O)c1ccccc1 (stereo not given) was run?
Answer: -3.53%

Question: For CC(C)(C)c1ccc(C(=O)Nc2cc(Cl)c(Br)cc2C(=O)O)cc1, which inhibition is on record?
Answer: -8.39%

Question: For O=S1(=O)c2ccc(Br)cc2OC[C@H](Cc2ccccc2)N1Cc1cn(Cc2ccccc2)nn1, which inhibition is on record?
Answer: 6.58%

Question: How did the inhibition turn out when COc1ccc(-c2ccc(CN3C(CC(C)C)C(=O)N(Cc4cn(CC5CCCCC5)nn4)CCS3(=O)=O)cc2)cc1 (stereo not given) was run?
Answer: -1.28%

Question: How did the inhibition turn out when O=C1CS(=O)CN1c1ccc(Oc2ccccc2)cc1 (stereo not given) was run?
Answer: 0.56%

Question: With CNC(=O)c1ccc(NC(=O)c2cccc(C(F)(F)F)c2)cc1 as the compound, how does the inhibition read?
Answer: -1.78%

Question: Which inhibition does the source give for Cc1nc(-c2ccc(F)cc2)c(CC(=O)N2CCN(S(=O)(=O)c3ccc(F)cc3)CC2)s1 here?
Answer: -1.44%

Question: For Cc1ccc(N2CC(C(=O)NCCS(=O)(=O)N3CCN(c4ccccc4)CC3)CC2=O)cc1 (stereo not given), which inhibition is on record?
Answer: 3.26%

Question: Cc1ccc(S(=O)(=O)N2CCCCC2)cc1NC(=O)CCNC(=O)c1ccccc1 was tested. Which inhibition did it give?
Answer: -5.41%

Question: With COc1ccccc1CCNC(=O)CN1C(=O)NC2(CCCC2)C1=O as the compound, how does the inhibition read?
Answer: 7.54%

Question: O=[N+]([O-])c1cc(C(F)(F)F)ccc1NN=C1CCCC1 was tested. Which inhibition did it give?
Answer: 2.81%

Question: Which inhibition does the source give for O=C(NCCCN1CCCCC1)C1CC(=O)N(CCc2ccccc2)C1 (stereo not given) here?
Answer: 1.91%

Question: For Cc1ccc(C(=O)Nc2ccc(C)c(S(=O)(=O)N(C)C)c2)s1, which inhibition is on record?
Answer: -7.5%

Question: With Cc1cccc(C(=O)NCCCN2CCCC2=O)c1 as the compound, how does the inhibition read?
Answer: 2.72%

Question: How did the inhibition turn out when COc1ccc(C(CNC(=O)c2cc(S(=O)(=O)Nc3cccc(C)c3)ccc2C)N2CCCC2)cc1 (stereo not given) was run?
Answer: -3.32%

Question: With CC(C)n1c(CN2CCN(Cc3ccccc3)CC2)nc2ccccc21 as the compound, how does the inhibition read?
Answer: -2%

Question: How did the inhibition turn out when CCOC(=O)Nc1ccc(NC(=O)OCC)cc1 was run?
Answer: 4.88%

Question: CCOC(=O)[C@]12CCCC=C1N(CCCOC)C(=O)[C@@H]2CC(=O)N1CCOCC1 was tested. Which inhibition did it give?
Answer: -1.19%

Question: COc1cc(OC)nc(S(C)(=O)=O)n1 was tested. Which inhibition did it give?
Answer: -3.28%

Question: With COCc1cc(C(C)=O)ccc1OC as the compound, how does the inhibition read?
Answer: 0.95%

Question: Which inhibition does the source give for O=C(C(c1ccccc1)c1ccccc1)N1CCN(CC(O)COc2ccccc2)CC1 (stereo not given) here?
Answer: 3.79%

Question: For O=C1c2ccccc2S(=O)(=O)N1CC(O)Cn1c2ccccc2c2ccccc21 (stereo not given), which inhibition is on record?
Answer: -0.97%

Question: Which inhibition does the source give for COCCNC(=O)C(c1ccc(O)cc1)N(C(=O)CCC(=O)Nc1nccs1)c1ccc(C)cc1 (stereo not given) here?
Answer: -0.24%

Question: With Cc1cc(NC(=O)CN2C(=O)NC(CC(C)C)C2=O)no1 (stereo not given) as the compound, how does the inhibition read?
Answer: 0.1%

Question: Which inhibition does the source give for S=c1[nH]nc(-c2cccnc2)n1/N=C/C(Cl)=C\c1ccccc1 here?
Answer: -5.69%

Question: How did the inhibition turn out when CC1(C(=O)NCc2ccccc2)CSCC(=O)N1CCCN1CCOCC1 (stereo not given) was run?
Answer: -2.02%

Question: Which inhibition does the source give for FC(F)(F)c1cnc(Oc2ccccc2-c2nnc(-c3ccc(Cl)cc3)o2)c(Cl)c1 here?
Answer: -7.7%

Question: For Clc1ccc(C2[C@H]3CN(CC4CCCCC4)[C@H](c4ccccc4)C34CC2(c2cccnc2)C4)cn1 (stereo not given in full), which inhibition is on record?
Answer: -4.05%

Question: Which inhibition does the source give for COCCCN(C(=S)Nc1c(C)cc(C)cc1C)C(C)c1ccncc1 (stereo not given) here?
Answer: 3.06%

Question: For CN(CC(=O)NC1CCCCC1)S(=O)(=O)c1ccc(Br)s1, which inhibition is on record?
Answer: 3.57%

Question: How did the inhibition turn out when O=C(COc1ccc(Cl)cc1)N1CCN(c2cccc(C(F)(F)F)c2)CC1 was run?
Answer: -5.48%

Question: With O=C(/C=C/c1c(F)cccc1Cl)Nc1nn[nH]n1 as the compound, how does the inhibition read?
Answer: -1.92%

Question: Which inhibition does the source give for CC1CCN(S(=O)(=O)c2ccc(S(=O)(=O)NCc3ccco3)cc2)CC1 here?
Answer: -1.58%

Question: For CCc1c(C)n([O-])c2c([n+]1=O)CCCCC2, which inhibition is on record?
Answer: -2.11%

Question: For CNC(=O)n1ccc(C(=O)N2CCCCC2)n1, which inhibition is on record?
Answer: -1.25%

Question: How did the inhibition turn out when C=CCOc1ccccc1/C=N/NC(=O)Cc1ccccc1 was run?
Answer: -2.73%

Question: How did the inhibition turn out when CN(CC(=O)Nc1ccccc1Cl)C(=O)COc1cccc2c1OC(C)(C)C2 was run?
Answer: 0.64%

Question: For O=C1/C(=C\c2ccsc2)NC(=S)N1c1ccccc1, which inhibition is on record?
Answer: -5.74%

Question: For CN(C(=O)c1ccc(NC(=O)Cc2cccc(NC(=O)C3CCN(C(=O)c4ccccc4)CC3)c2)cc1)C1CC1, which inhibition is on record?
Answer: -1%

Question: With Nc1nnc(SCC(=O)OCc2ccc(Cl)c(Cl)c2)s1 as the compound, how does the inhibition read?
Answer: -2.66%

Question: For O=c1c([N+](=O)[O-])cc(C(F)(F)F)cn1Cc1cccc(Cl)c1, which inhibition is on record?
Answer: 4.27%

Question: With O=C(NCc1cccnc1)c1cc(C2CCCCN2C(=O)CCc2ccccc2)on1 (stereo not given) as the compound, how does the inhibition read?
Answer: 1.6%

Question: For COc1ccc(/C=C2\N=C3CCCN3C2=O)cc1, which inhibition is on record?
Answer: -5.85%

Question: CN(C(=O)c1cccc(NC(=O)Cc2cccc([N+](=O)[O-])c2)c1)C1CCCCC1 was tested. Which inhibition did it give?
Answer: 2.33%

Question: How did the inhibition turn out when CC(C)CCSc1ncnc2c1oc1nc3c(cc12)COC(C)(C)C3 was run?
Answer: -2.11%

Question: For COc1ccc(CCNC(=O)COC(=O)Cc2ccccc2F)cc1, which inhibition is on record?
Answer: -2.27%

Question: Nc1nc(NCC(=O)O)nc(N2CCCCCC2)c1[N+](=O)[O-] was tested. Which inhibition did it give?
Answer: 5.2%

Question: With O=C(CSc1nnc(-c2ccncc2)n1C1CCCCC1)Nc1ccccc1 as the compound, how does the inhibition read?
Answer: -1.28%

Question: Which inhibition does the source give for CC(=O)C12CC(C)=C(C)CC1CC1C3CCC4=CC(=O)CCC4(C)C3CCC12C (stereo not given) here?
Answer: -2.56%

Question: Which inhibition does the source give for CC1(C)CC(=O)C=C(NCCN2CCNCC2)C1 here?
Answer: -4.21%

Question: How did the inhibition turn out when Cc1ccccc1C(=O)Nc1ccccc1Sc1ccccc1 was run?
Answer: -4.34%

Question: How did the inhibition turn out when CCc1ccc(-c2nc(SCC(=O)NC3CCCC3)n[nH]2)cc1 was run?
Answer: -2.19%

Question: With O=C(CCNS(=O)(=O)c1ccc(Br)cc1)NCC1CCCO1 (stereo not given) as the compound, how does the inhibition read?
Answer: 1.04%

Question: How did the inhibition turn out when O=c1ccc2c(-c3ccccc3S(=O)(=O)O)c3ccc(O)c(O)c3oc-2c1O was run?
Answer: 21% (active)

Question: For O=C1N[C@@H](c2ccccc2)COC(=O)[C@H](Cc2ccc(F)cc2)C/C=C\C[C@@H]1CC(=O)N(CCO)Cc1ccccc1, which inhibition is on record?
Answer: 0.87%
